In PubChem BioAssay (EPA / NIEHS):
Inconclusive results are not listed. The source made the active and inactive calls. The calls were made as follows, unless noted: active = hit-call score of the fitted dose curve at least 0.9, where 1 is the maximum; inconclusive = response in the unintended direction; inactive = score below 0.9.

Columns and labels:
[1] = target: human Peroxisome Proliferator-activated Receptor delta (PPARd), PPARD (gene 5467) (UniProt Q03181); assay: ATG_PPARd_TRANS: Attagene TRANS-FACTORIAL HepG2 Assay for human Peroxisome Proliferator-activated Receptor delta (PPARd) (AID 2283002)
human Peroxisome Proliferator-activated Receptor delta (PPARd), PPARD (gene 5467), sequence (Q03181 whole entry, looked up, the tested form may be a part): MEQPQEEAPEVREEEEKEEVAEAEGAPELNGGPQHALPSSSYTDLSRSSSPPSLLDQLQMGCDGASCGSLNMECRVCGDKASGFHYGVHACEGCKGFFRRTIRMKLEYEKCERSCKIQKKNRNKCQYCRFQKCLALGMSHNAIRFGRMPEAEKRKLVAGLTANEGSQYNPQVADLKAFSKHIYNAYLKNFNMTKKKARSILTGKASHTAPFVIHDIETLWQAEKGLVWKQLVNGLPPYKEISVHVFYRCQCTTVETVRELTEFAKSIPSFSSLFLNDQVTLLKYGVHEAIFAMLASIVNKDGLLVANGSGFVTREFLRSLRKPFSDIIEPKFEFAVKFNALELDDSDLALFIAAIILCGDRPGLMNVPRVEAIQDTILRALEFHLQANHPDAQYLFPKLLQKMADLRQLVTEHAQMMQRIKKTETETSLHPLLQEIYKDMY
Summary of the method: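 HepG2 cells transiently transfected with GAL4-UAS multiplexed reporter units driven by exogenous chimeric NR-GAL4 proteins; 24 h compound exposure. Reporter mRNA measured by RT-PCR, 6-FAM primer extension, HpaI digestion and capillary electrophoresis; gain of signal fitted relative to DMSO.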

[2] = target: human Retinoic Acid Receptor beta (RARb), RARB (gene 5915) (UniProt P10826); assay: ATG_RARb_TRANS: Attagene TRANS-FACTORIAL HepG2 Assay for human Retinoic Acid Receptor beta (AID 2283004)
human Retinoic Acid Receptor beta (RARb), RARB (gene 5915), sequence (P10826 whole entry, looked up, the tested form may be a part): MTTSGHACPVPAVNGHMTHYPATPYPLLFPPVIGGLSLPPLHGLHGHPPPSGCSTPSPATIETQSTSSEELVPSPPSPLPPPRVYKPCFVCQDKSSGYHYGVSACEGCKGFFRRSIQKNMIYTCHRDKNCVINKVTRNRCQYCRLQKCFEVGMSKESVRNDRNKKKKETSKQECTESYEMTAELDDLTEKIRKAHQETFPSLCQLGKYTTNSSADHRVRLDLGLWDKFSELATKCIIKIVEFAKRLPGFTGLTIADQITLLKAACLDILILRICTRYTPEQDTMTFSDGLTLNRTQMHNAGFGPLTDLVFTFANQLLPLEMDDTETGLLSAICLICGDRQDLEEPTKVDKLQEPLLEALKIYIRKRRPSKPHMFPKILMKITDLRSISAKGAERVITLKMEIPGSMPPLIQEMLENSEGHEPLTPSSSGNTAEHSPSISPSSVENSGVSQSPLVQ
Summary of the method: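 Fluorescent capillary-electrophoresis detection of GAL4-UAS reporter mRNA defines the endpoint, with induction over DMSO-treated wells scored as activity. Transiently transfected human hepatoma HepG2 cells expressing exogenous NR–Gal4 proteins are exposed to test chemicals for 24 h.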

[3] = target: Nuclear receptor subfamily 1 group I member 2 (Homo sapiens) (UniProt O75469); assay: ATG_PXR_TRANS: Attagene TRANS-FACTORIAL HepG2 Assay for human Pregnane X Receptor (PXR) (AID 2283008)
Summary of the method: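 HepG2 transfected (FuGene 6) with GAL4-UAS reporter units + PXR-Gal4 chimera; dosed 24 h. Total RNA → oligo(dT) RT → PCR → 6-FAM primer extension → HpaI cut → CE. Gain-of-signal vs DMSO.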

[4] = target: human RAR-related Orphan Receptor beta (RORb), RORB (gene 6096) (UniProt Q92753); assay: ATG_RORb_TRANS: Attagene TRANS-FACTORIAL HepG2 Assay for human RAR-related Orphan Receptor beta (RORb) (AID 2283010)
human RAR-related Orphan Receptor beta (RORb), RORB (gene 6096), sequence (Q92753 whole entry, looked up, the tested form may be a part): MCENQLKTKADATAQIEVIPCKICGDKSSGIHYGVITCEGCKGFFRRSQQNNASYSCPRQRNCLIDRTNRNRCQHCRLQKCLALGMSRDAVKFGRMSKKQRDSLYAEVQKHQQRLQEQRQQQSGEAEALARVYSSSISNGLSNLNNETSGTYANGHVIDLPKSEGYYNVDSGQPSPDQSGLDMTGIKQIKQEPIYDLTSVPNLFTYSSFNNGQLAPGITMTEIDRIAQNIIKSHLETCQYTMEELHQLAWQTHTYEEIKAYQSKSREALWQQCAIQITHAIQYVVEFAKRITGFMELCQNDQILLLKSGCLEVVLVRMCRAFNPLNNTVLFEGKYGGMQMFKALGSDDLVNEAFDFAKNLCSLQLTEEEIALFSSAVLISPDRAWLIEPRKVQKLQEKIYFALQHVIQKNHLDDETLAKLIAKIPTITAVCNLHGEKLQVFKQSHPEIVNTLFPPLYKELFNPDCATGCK
Summary of the method: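 Multiplexed transcription-factor reporter assay: HepG2 cells transiently carrying NR-Gal4/GAL4-UAS constructs, 24 h treatment, mRNA quantified by RT-PCR plus capillary electrophoresis fluorescence; activity scored as induction over DMSO.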

[5] = target: human RAR-related Orphan Receptor gamma (RORg), RORC (gene 6097) (UniProt P51449); assay: ATG_RORg_TRANS: Attagene TRANS-FACTORIAL HepG2 Assay for human RAR-related Orphan Receptor gamma (RORg) (AID 2283011)
human RAR-related Orphan Receptor gamma (RORg), RORC (gene 6097), sequence (P51449 whole entry, looked up, the tested form may be a part): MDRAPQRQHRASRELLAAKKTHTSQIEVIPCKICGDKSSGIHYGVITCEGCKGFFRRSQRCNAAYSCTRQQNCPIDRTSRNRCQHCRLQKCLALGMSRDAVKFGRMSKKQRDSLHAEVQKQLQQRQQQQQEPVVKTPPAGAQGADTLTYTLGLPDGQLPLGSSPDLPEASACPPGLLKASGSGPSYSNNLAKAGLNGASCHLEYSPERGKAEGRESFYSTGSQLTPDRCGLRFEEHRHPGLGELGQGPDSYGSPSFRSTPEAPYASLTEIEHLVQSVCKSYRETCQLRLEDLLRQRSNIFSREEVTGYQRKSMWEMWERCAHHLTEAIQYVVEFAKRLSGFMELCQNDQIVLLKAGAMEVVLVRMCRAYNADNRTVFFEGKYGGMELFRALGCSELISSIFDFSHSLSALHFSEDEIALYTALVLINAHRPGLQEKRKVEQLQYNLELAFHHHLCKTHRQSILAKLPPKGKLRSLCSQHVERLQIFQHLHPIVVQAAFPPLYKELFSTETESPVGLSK
Summary of the method: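 Chimeric RORg-Gal4 transactivation in transfected HepG2; 24 h exposure; RT-PCR/capillary electrophoresis readout of reporter mRNA, DMSO baseline.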

[6] = target: Retinoic acid receptor RXR-alpha (Homo sapiens) (UniProt P19793); assay: ATG_RXRa_TRANS: Attagene TRANS-FACTORIAL HepG2 Assay for human Retinoid X Receptor alpha (RXRa) (AID 2283012)
Retinoic acid receptor RXR-alpha (Homo sapiens), sequence (P19793 whole entry, looked up, the tested form may be a part): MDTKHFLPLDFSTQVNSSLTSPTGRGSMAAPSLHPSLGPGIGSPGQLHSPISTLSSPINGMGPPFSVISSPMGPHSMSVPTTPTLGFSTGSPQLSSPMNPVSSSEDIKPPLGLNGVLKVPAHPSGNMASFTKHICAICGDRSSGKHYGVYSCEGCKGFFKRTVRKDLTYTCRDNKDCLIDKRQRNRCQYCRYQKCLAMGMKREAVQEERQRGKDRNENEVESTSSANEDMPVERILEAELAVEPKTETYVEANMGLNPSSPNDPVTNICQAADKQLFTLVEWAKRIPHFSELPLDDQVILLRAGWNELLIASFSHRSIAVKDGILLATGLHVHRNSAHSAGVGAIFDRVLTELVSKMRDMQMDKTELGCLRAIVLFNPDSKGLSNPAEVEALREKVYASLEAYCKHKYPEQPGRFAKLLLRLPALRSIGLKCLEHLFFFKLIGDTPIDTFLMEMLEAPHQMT
Summary of the method: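 Chimeric NR-GAL4 trans-activation in HepG2, 24 h treatment; reporter transcripts quantified by fluorescence on capillary electrophoresis, analysed for upward change from DMSO.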

[7] = target: human Retinoid X Receptor beta (RXRb), RXRB (gene 6257) (UniProt P28702); assay: ATG_RXRb_TRANS: Attagene TRANS-FACTORIAL HepG2 Assay for human Retinoid X Receptor beta (RXRb) (AID 2283013)
human Retinoid X Receptor beta (RXRb), RXRB (gene 6257), sequence (P28702 whole entry, looked up, the tested form may be a part): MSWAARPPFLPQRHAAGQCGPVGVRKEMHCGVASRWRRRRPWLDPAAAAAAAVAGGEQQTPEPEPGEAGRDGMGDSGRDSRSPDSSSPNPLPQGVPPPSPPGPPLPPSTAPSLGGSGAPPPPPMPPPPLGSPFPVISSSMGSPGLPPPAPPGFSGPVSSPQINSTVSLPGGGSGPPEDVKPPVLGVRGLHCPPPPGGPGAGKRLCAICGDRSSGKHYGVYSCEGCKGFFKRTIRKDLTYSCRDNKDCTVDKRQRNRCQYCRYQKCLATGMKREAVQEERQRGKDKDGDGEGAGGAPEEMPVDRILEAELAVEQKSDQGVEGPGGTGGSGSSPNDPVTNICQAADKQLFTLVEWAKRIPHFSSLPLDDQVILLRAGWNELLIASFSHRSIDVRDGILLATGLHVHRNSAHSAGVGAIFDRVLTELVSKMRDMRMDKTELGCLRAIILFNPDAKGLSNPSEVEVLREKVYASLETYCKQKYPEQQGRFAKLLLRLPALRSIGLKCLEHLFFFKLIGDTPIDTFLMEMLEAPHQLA
Summary of the method: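 After a 24 h incubation with test chemical, transfected HepG2 cells carrying NR-Gal4 fusions and GAL4-UAS reporter transcription units yield RNA whose reporter cDNA is FAM-labelled, HpaI-cut and sized by capillary electrophoresis; increases over DMSO are scored.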

[8] = target: Peroxisome proliferator-activated receptor gamma (Homo sapiens) (UniProt P37231); assay: ATG_PPARg_TRANS: Attagene TRANS-FACTORIAL HepG2 Assay for human Peroxisome Proliferator-activated Receptor-gamma (PPARg) (AID 2283007)
Summary of the method: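 Endpoint reflects upward reporter mRNA change versus DMSO controls. Setup: transiently transfected HepG2, GAL4-UAS reporters driven by chimeric NR-Gal4, 24 h incubation, RT-PCR with capillary electrophoresis read-out.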

[9] = target: human Thyroid Receptor alpha (THRa1), THRA (gene 7067) (UniProt P10827); assay: ATG_THRa1_TRANS: Attagene TRANS-FACTORIAL HepG2 Assay for human Thyroid Receptor alpha (THRa1) (AID 2283014)
human Thyroid Receptor alpha (THRa1), THRA (gene 7067), sequence (P10827 whole entry, looked up, the tested form may be a part): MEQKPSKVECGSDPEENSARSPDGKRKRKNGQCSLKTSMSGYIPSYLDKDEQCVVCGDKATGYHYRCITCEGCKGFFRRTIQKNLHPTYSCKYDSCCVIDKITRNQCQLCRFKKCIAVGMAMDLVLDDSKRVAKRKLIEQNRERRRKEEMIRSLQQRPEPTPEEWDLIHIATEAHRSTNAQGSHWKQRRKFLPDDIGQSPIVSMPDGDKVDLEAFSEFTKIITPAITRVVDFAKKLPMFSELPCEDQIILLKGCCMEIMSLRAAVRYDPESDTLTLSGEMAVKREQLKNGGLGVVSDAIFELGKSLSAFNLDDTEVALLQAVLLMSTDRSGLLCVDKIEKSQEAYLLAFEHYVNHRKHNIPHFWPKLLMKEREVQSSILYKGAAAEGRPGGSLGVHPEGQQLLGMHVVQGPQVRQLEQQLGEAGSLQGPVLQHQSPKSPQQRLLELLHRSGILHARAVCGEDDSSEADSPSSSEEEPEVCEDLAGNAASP
Summary of the method: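 Measured here is mRNA from a GAL4-UAS reporter in transfected HepG2 cells carrying a Gal4-fused receptor, 24 h post-dose. DMSO served as negative control and baseline.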

[10] = target: Retinoic acid receptor alpha (Homo sapiens) (UniProt P10276); assay: ATG_RARa_TRANS: Attagene TRANS-FACTORIAL HepG2 Assay for human Retinoic Acid Receptor alpha (RARa) (AID 2283005)
Retinoic acid receptor alpha (Homo sapiens), sequence (P10276 whole entry, looked up, the tested form may be a part): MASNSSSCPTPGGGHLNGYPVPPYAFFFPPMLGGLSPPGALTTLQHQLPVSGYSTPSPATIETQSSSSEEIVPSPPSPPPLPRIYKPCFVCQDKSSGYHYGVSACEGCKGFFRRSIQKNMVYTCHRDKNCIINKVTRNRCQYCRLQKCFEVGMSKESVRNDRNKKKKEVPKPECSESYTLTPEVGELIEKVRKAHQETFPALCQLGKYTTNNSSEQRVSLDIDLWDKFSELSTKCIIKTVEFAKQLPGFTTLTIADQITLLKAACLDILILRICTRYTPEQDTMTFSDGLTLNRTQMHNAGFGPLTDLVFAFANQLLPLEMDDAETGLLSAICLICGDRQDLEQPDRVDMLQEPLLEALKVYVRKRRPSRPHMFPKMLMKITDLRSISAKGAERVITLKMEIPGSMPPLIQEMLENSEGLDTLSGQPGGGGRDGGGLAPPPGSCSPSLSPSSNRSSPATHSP
Summary of the method: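 HepG2 transiently transfected with multiplex GAL4-UAS reporter units including a human RARa–GAL4 chimera; 24 h compound exposure. Reporter mRNA quantified by RT-PCR, 6-FAM labeling and capillary electrophoresis; gain of signal versus DMSO.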

[11] = target: human Retinoic Acid Receptor gamma (RARg), RARG (gene 5916) (UniProt P13631); assay: ATG_RARg_TRANS: Attagene TRANS-FACTORIAL HepG2 Assay for human Retinoic Acid Receptor gamma (RARg) (AID 2283009)
human Retinoic Acid Receptor gamma (RARg), RARG (gene 5916), sequence (P13631 whole entry, looked up, the tested form may be a part): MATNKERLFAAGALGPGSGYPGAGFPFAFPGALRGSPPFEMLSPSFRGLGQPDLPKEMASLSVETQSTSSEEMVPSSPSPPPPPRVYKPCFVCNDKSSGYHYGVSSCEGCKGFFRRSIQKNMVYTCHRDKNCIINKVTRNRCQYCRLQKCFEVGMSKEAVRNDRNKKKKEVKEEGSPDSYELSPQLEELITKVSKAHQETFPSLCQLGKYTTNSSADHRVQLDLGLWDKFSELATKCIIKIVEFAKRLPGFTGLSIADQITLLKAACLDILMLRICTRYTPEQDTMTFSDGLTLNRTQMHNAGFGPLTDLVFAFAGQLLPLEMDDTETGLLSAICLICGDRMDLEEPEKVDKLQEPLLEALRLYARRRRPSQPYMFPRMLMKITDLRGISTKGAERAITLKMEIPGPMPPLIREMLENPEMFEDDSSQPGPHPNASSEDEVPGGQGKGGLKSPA
Summary of the method: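 Gain-of-signal relative to DMSO is reported from fluorescent capillary electrophoresis of RT-PCR reporter products. These came from HepG2 cells expressing transfected RARg-GAL4 chimeras with UAS reporters, harvested 24 h after dosing.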

[12] = read-out: Intercellular Adhesion Molecule 1 (ICAM1), ICAM1 (gene 3383); assay: BSK_3C_ICAM1: BioMAP Diversity Plus: 3C Assay for Intercellular Adhesion Molecule 1 (ICAM1) Biomarker Activity (AID 2283003; active = hit-call score of the fitted dose curve at least 0.9, where 1 is the maximum; inactive = score below 0.9); settings: primary human endothelial cells (HUVEC); actives raise or lower the signal
Summary of the method: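 Using DMSO as baseline, bidirectional curve fitting was applied to ICAM-1 ELISA signals from HUVEC in the 3C system, measured 24 h after compound addition.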

[13] = BSK_3C_Proliferation: Cell Proliferation Assessment in the BioMAP Diversity Plus: 3C Assay (AID 2283006; active = hit-call score of the fitted dose curve at least 0.9, where 1 is the maximum; inactive = score below 0.9;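 as to AC50: potency may reflect either rise or fall in cell number versus DMSO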); settings: primary human endothelial cells (HUVEC)
Summary of the method: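 Measured here: sulforhodamine B (0.1%) staining of TCA-fixed sub-confluent umbilical vein endothelial cultures 48 h post-dosing, absorbance 560 nm. DMSO served as negative control and baseline; both signal gain and loss were modelled.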

[14] = read-out: E-selectin (Homo sapiens) (UniProt P16581); assay: BSK_3C_Eselectin: BioMAP Diversity Plus: 3C Assay for Eselectin Biomarker Activity (AID 2283015; active = hit-call score of the fitted dose curve at least 0.9, where 1 is the maximum; inactive = score below 0.9); settings: primary human endothelial cells (HUVEC); actives raise or lower the signal
Summary of the method: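 Endpoint derived by bidirectional fitting against DMSO vehicle; signal is ELISA-detected E-selectin from primary HUVEC at 24 h post-dosing, with parallel SRB staining (0.1% SRB, 560 nm) flagging cytotoxicity.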

[15] = read-out: Interleukin-1 alpha (IL1a), IL1A (gene 3552); assay: BSK_BE3C_IL1a: BioMAP Diversity Plus: BE3C Assay for Interleukin-1 alpha (IL1a) Biomarker Activity (AID 2283016; active = hit-call score of the fitted dose curve at least 0.9, where 1 is the maximum; inactive = score below 0.9); settings: primary human bronchial epithelial cells; actives raise or lower the signal
Summary of the method: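 Measured in human lung primary bronchial epithelial cells: IL-1a by ELISA at 24 h after dosing, with bidirectional fitting against DMSO.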

[16] = read-out: Monocyte Chemoattractant Protein-1 (MCP1), CCL2 (gene 6347); assay: BSK_3C_MCP1: BioMAP Diversity Plus: 3C Assay for Monocyte Chemoattractant Protein-1 (MCP1) Biomarker Activity (AID 2283017; active = hit-call score of the fitted dose curve at least 0.9, where 1 is the maximum; inactive = score below 0.9); settings: primary human endothelial cells (HUVEC); actives raise or lower the signal
Summary of the method: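 Using human vascular primary endothelium, researchers measured MCP-1 by ELISA 24 h after treatment, with DMSO serving as negative control for bidirectional fitting.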

[17] = read-out: Monocyte Chemoattractant Protein-1 (MCP1), CCL2 (gene 6347); assay: BSK_4H_MCP1: BioMAP Diversity Plus: 4H Assay for Monocyte Chemoattractant Protein-1 (MCP1) Biomarker Activity (AID 2283018; active = hit-call score of the fitted dose curve at least 0.9, where 1 is the maximum; inactive = score below 0.9); settings: primary human endothelial cells (HUVEC); actives raise or lower the signal
Summary of the method: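 Primary human umbilical vein endothelium is exposed to chemical for 24 h before MCP-1 is assayed by ELISA. Concentration-response fitted bidirectionally relative to DMSO.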

[18] = read-out: Human Leukocyte Antigen - DR isotype (HLADR), HLA-DRA (gene 3122); assay: BSK_3C_HLADR: BioMAP Diversity Plus: 3C Assay for Human Leukocyte Antigen - DR isotype (HLADR) Biomarker Activity (AID 2283019; active = hit-call score of the fitted dose curve at least 0.9, where 1 is the maximum; inactive = score below 0.9); settings: primary human endothelial cells (HUVEC); actives raise or lower the signal
Summary of the method: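 Compound added to primary HUVEC cultures, 24 h incubation, then HLA-DR determined by ELISA; endpoint derived by bidirectional fitting relative to DMSO negative control.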

[19] = read-out: Interleukin-8 (IL8), CXCL8 (gene 3576); assay: BSK_3C_IL8: BioMAP Diversity Plus: 3C Assay for Interleukin-8 (IL8) Biomarker Activity (AID 2283020; active = hit-call score of the fitted dose curve at least 0.9, where 1 is the maximum; inactive = score below 0.9); settings: primary human endothelial cells (HUVEC); actives raise or lower the signal
Summary of the method: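 Using DMSO-treated wells as the baseline, bidirectional curve fitting was applied to ELISA-measured IL-8 from human umbilical vein endothelial cultures sampled 24 h after compound addition.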

Measured: AC50

E-selectin (Homo sapiens), sequence (P16581 whole entry, looked up): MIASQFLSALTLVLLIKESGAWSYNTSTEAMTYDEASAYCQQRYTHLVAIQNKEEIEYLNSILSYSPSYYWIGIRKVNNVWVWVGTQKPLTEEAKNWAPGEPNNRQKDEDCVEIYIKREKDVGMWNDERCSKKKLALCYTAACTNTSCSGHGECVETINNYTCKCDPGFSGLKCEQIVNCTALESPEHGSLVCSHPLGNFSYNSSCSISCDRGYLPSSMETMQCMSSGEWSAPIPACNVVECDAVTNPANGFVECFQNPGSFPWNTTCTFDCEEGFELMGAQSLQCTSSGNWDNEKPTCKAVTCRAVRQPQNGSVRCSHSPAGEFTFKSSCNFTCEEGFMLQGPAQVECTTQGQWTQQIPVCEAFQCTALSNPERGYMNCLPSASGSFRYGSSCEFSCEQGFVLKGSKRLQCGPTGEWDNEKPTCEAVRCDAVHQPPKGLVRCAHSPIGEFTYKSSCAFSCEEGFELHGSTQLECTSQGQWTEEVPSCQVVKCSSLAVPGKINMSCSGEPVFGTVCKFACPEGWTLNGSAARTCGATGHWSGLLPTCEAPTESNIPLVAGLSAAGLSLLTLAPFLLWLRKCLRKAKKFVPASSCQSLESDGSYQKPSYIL

CC(=O)C(=O)O
inactive: [1] | [2] | [3] | [4] | [5] | [6] | [7]

CN1[C@@H]2CC(OC(=O)[C@H](CO)c3ccccc3)C[C@H]1[C@@H]1O[C@@H]12 (stereo partly specified)
inactive: [1] | [8] | [3] | [4] | [5] | [9]
active: [7] 160 µM

C=CC[N+](C)(C)CC=C
inactive: [1] | [2] | [10] | [3] | [11] | [4] | [6]

O=Cc1ccc(F)cc1
inactive: [1] | [8] | [3] | [4] | [5] | [6] | [7]

[Ca+2]
inactive: [1] | [10] | [3] | [5] | [7]

COC(=O)C1=C(C)NC(C)=C(C(=O)OCCN(C)Cc2ccccc2)C1c1cccc([N+](=O)[O-])c1 (stereo unspecified)
active: [8] 27.7 µM
inactive: [1]

Clc1nc(C(Cl)(Cl)Cl)c(Cl)c(Cl)c1Cl
active: [8] 1.45 µM | [7] 21.8 µM
inactive: [1] | [4] | [5] | [6] | [9]

CC1COc2ccccc2N1C(=O)C(Cl)Cl (stereo unspecified)
inactive: [1] | [12] | [6] | [9] | [16] | [17] | [19]
active: [13] 5.24 µM | [14] 20 µM | [15] 5.26 µM | [18] 7.04 µM

CCOC(=O)c1ccccc1OC
inactive: [1] | [2] | [8] | [3] | [11] | [6] | [7]

COc1cc(C(C)(C)C)c(O)c(C(C)(C)C)c1
inactive: [1] | [8] | [3] | [9]
active: [7] 0.745 µM

CC(=O)c1c(C)cc(C(C)(C)C)cc1C
inactive: [1] | [2] | [10] | [8] | [11] | [6] | [9]
active: [7] 31.4 µM

Cc1cc(C2(c3cc(C)c(O)cc3C)OS(=O)(=O)c3ccccc32)c(C)cc1O
active: [3] 32.7 µM
inactive: [12] | [13] | [8] | [6] | [7] | [14] | [15] | [16] | [17] | [18] | [19]

O=C(O)c1cn(-c2ccc(F)cc2)c2cc(N3CCNCC3)c(F)cc2c1=O
inactive: [12] | [13] | [5] | [7] | [9] | [14] | [15] | [16] | [17] | [18] | [19]
